The list shows a part of the results. How many sequences the whole screen found active is unknown.

For the test, the target named is furin, P09958. Kind of test: furin cleavage Z-score vs untreated control; higher = more cleavage, active = 3.5 or more, inactive = 1 or less, 8 variable residues between constant flanks. The method, boiled down:
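To give the cleavage Z-score, log read counts were set against furin-free reactions, lowess-adjusted and scaled by median absolute deviation. These counts came from PCR adapter-tagged, sequenced DNA released when purified furin cut 8-mer peptides fused to a cDNA oligonucleotide and held on magnetic beads by their N-terminus. Digests were 0.01 ml, 1:10 enzyme:substrate, in 50 mM HEPES pH 7.5 with CaCl2 and NaCl, for 7.5, 15 or 30 min.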

Sequence of furin, P09958 (P09958 whole entry, the tested form may be a part): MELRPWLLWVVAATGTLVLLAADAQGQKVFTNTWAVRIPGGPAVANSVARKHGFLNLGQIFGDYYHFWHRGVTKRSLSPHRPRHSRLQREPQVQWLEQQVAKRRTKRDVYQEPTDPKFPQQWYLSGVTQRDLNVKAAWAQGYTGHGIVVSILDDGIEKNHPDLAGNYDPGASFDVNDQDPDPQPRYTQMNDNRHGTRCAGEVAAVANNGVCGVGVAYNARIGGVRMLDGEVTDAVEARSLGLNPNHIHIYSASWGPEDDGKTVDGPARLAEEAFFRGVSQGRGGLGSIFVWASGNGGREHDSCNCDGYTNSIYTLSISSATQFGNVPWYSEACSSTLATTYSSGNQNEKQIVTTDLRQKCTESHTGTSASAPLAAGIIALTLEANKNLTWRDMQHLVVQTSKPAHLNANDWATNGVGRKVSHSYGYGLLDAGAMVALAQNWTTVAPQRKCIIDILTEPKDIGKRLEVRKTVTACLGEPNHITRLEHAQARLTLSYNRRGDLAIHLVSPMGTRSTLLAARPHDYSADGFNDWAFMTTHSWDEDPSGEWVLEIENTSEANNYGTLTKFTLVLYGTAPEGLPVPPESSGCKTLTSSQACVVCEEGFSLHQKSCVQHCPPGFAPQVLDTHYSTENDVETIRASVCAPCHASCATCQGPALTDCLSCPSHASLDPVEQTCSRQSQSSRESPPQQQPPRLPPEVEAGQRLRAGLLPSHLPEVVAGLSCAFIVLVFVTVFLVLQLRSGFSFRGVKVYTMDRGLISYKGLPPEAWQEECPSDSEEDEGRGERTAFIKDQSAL

As for CATFPINAYTAGNASASA [HC1190], the “furin cleavage Z-score” value reads like this: (7.5 min) -0.0204 (inactive); (15 min) -1.04 (inactive); (30 min) -0.568 (inactive).
As to CARSRRSQINAGNASASA [FS-2383], the “furin cleavage Z-score” value by setting is: (7.5 min) 1.8; (15 min) 3.75 (active); (30 min) 2.57.
The corresponding values for CARAPRSKVPAGNASASA [FS-2251] are 0.556 (inactive), 0.0997 (inactive) and 1.62.
Taken in the same sequence, the figures for CARAPRDSDAAGNASASA [FS-2546] were -0.983 (inactive), 0.168 (inactive) and 0.352 (inactive).
Taken in the same sequence, the figures for CARSRRSPRAAGNASASA [FS-1794] were 11.3 (active), 13.6 (active) and 9.99 (active).
In the case of CARAPRSPRAAGNASASA [FS-3183], the “furin cleavage Z-score” value (7.5 min) was 9.2 (active), the “furin cleavage Z-score” value (15 min) is 8.63 (active) and the “furin cleavage Z-score” value (30 min) was 8.05 (active).
For CARSRRSYSCAGNASASA [FS-3238], the “furin cleavage Z-score” value was 0.584 (inactive) (7.5 min), 1.19 (15 min) and 2.38 (30 min).
The corresponding values for CARSGRSIINAGNASASA [FS-3080] are -0.514 (inactive), 0.929 (inactive) and 1.74.
On to CARSRRSAFHAGNASASA [FS-2819], for which the “furin cleavage Z-score” value is, setting by setting: (7.5 min) 8.26 (active); (15 min) 9.19 (active); (30 min) 8.92 (active).
The corresponding values for CARSLRSQIRAGNASASA [FS-2309] are 0.116 (inactive), -1.95 (inactive) and 0.712 (inactive).
The corresponding values for CATGWLAGLFAGNASASA [HC378] are 1, 1.08 and 0.703 (inactive).
With CATTPCSGSCAGNASASA [HC1940], the “furin cleavage Z-score” value (7.5 min) was -1.36 (inactive), the “furin cleavage Z-score” value (15 min) was -1.27 (inactive) and the “furin cleavage Z-score” value (30 min) is -2.07 (inactive).
The corresponding values for CAVQLINTNGAGNASASA [HC366] are 0.569 (inactive), -1.46 (inactive) and 0.762 (inactive).
Taken in the same sequence, the figures for CARTVVLTESAGNASASA [HC1326] were 0.659 (inactive), 0.273 (inactive) and -0.545 (inactive).
Turning to CAAASLRAFTAGNASASA [HC1537], the “furin cleavage Z-score” value reads like this: (7.5 min) -0.944 (inactive); (15 min) -0.499 (inactive); (30 min) -0.478 (inactive).
In the case of CATPSRAGRAAGNASASA [FS-99], the “furin cleavage Z-score” value is, setting by setting: (7.5 min) 3.27; (15 min) 3.92 (active); (30 min) 2.86.
Taken in the same sequence, the figures for CAQPARIGRAAGNASASA [FS-1152] were 5.34 (active), 7.28 (active) and 7.16 (active).
As to CATPSRCVRIAGNASASA [FS-203], the “furin cleavage Z-score” value by setting is: (7.5 min) 0.645 (inactive); (15 min) -1.67 (inactive); (30 min) -0.417 (inactive).
The corresponding values for CATPSRMIRTAGNASASA [FS-1425] are 4.04 (active), 5.44 (active) and 5.33 (active).
The corresponding values for CALLARGGRAAGNASASA [HC1626] are 3.15, 3.33 and 3.52 (active).
On to CAQKKRGGPAAGNASASA [WN3], for which the “furin cleavage Z-score” value is 0.322 (inactive) (7.5 min), -1.02 (inactive) (15 min) and 0.637 (inactive) (30 min).
Taken in the same sequence, the figures for CAQKLETFWAAGNASASA [HC1038] were 2.24, -0.183 (inactive) and -1.19 (inactive).
The corresponding values for CAMGECSQHLAGNASASA [HC1696] are 2.31, 0.612 (inactive) and 1.45.
Regarding CAVVCCGMSYAGNASASA [HC102], the “furin cleavage Z-score” value (7.5 min) was -1.2 (inactive), the “furin cleavage Z-score” value (15 min) is -0.443 (inactive) and the “furin cleavage Z-score” value (30 min) was -0.831 (inactive).
Taken in the same sequence, the figures for CAGACYSIEPAGNASASA [HC1595] were -0.464 (inactive), -0.533 (inactive) and -1.27 (inactive).
The corresponding values for CADVMEECSQAGNASASA [HC1810] are 0.0621 (inactive), 0.463 (inactive) and -0.158 (inactive).
Taken in the same sequence, the figures for CAEVVTSDWVAGNASASA [HC2211] were -1.36 (inactive), -1.03 (inactive) and -1.22 (inactive).
As to CAFLLALLSCAGNASASA [HC249], the “furin cleavage Z-score” value (7.5 min) is -0.759 (inactive), the “furin cleavage Z-score” value (15 min) is -1.73 (inactive) and the “furin cleavage Z-score” value (30 min) is -0.995 (inactive).
Taken in the same sequence, the figures for CAHANRTGRAAGNASASA [FS-130] were 3.34, 5.9 (active) and 5.93 (active).
The corresponding values for CAHAVGIFRAAGNASASA [HC748] are -0.783 (inactive), -0.538 (inactive) and 0.453 (inactive).
The corresponding values for CAVVCCSPSYAGNASASA [HC2059] are 0.343 (inactive), 0.71 (inactive) and -0.572 (inactive).
CANTNGSWHLAGNASASA [HC368]: the “furin cleavage Z-score” value reads like this: (7.5 min) -0.455 (inactive); (15 min) 0.77 (inactive); (30 min) -0.519 (inactive).
As for CARRQPIPKAAGNASASA [HC191], the “furin cleavage Z-score” value was -0.467 (inactive) (7.5 min), -0.696 (inactive) (15 min) and -2.34 (inactive) (30 min).
The corresponding values for CARDPRAAIQAGNASASA [FS-2905] are -0.00694 (inactive), -0.144 (inactive) and 0.0435 (inactive).
Take CARRGRAARHAGNASASA [FS-1609]: the “furin cleavage Z-score” value is 7.16 (active) (7.5 min), 6.27 (active) (15 min) and 7.79 (active) (30 min).
Turning to CARRGRPGLKAGNASASA [FS-2066], the “furin cleavage Z-score” value by setting is: (7.5 min) -0.499 (inactive); (15 min) -1.08 (inactive); (30 min) -0.201 (inactive).
For CARKARYAIQAGNASASA [FS-1901], the “furin cleavage Z-score” value is 1.15 (7.5 min), 3.07 (15 min) and 5.59 (active) (30 min).
Taken in the same sequence, the figures for CARRGRAGSDAGNASASA [FS-2065] were -0.603 (inactive), -0.507 (inactive) and -0.432 (inactive).
The corresponding values for CARKARWLRAAGNASASA [FS-2262] are 8.22 (active), 9.39 (active) and 8.11 (active).
Regarding CARRKRYAEHAGNASASA [FS-3056], the “furin cleavage Z-score” value is, setting by setting: (7.5 min) 8.67 (active); (15 min) 11.2 (active); (30 min) 9.71 (active).
Turning to CAEDAASLRAAGNASASA [HC1536], the “furin cleavage Z-score” value was 1.18 (7.5 min), 0.0869 (inactive) (15 min) and 0.0662 (inactive) (30 min).
Taken in the same sequence, the figures for CAVVCCSMSAAGNASASA [HC2083] were 0.0703 (inactive), -1.17 (inactive) and -0.85 (inactive).

Values taken from the supplement of paper PMC3545927.
